According to the supplement of paper PMC13380429:

Test system: Vero E6 infected with SARS-CoV-2
Test: morphology score (similarity to uninfected cells); higher = more like uninfected cells
Conditions: 24 h

| SMILES | morphology score |
| --- | --- |
| C=CC(N)CCC(=O)O (stereo not given) [vigabatrin] (10 µM) | 0.188 |
| O=C(O)CCC(=O)C(=O)O [2-oxoglutaric-acid] (10 µM) | -0.135 |
| OCCN1CCN(CCCN2c3ccccc3C=Cc3ccccc32)CC1 [opipramol] (10 µM) | 0.237 |
| Oc1ccc([C@H]2COc3cc(O)ccc3C2)cc1 [equol] (10 µM) | -0.116 |
| CN1CCN(c2ccc(/C=C(\C#N)c3ccccc3Br)cc2)CC1 (10 µM) | -0.13 |
| COc1cc(NS(C)(=O)=O)ccc1Nc1c2ccccc2nc2ccccc12 [amsacrine] (10 µM) | -0.0803 |
| CCC(CC)Nc1nc(C)c(-c2ccc(OC(F)(F)F)cc2OC)nc1OC (10 µM) | 0.2 |
| CC(=O)NNC(=O)N1Cc2ccccc2Oc2ccc(Cl)cc21 (10 µM) | 0.0638 |
| CC(C)(CO)CCCCCCC(C)(C)CO [gemcadiol] (10 µM) | 0.124 |
| C[C@]12CC[C@@H]3c4ccc(OS(=O)(=O)O)cc4CC[C@H]3[C@@H]1CCC2=O [estropipate] (10 µM) | 0.227 |
| CC(C)[C@]12O[C@H]1[C@@H]1O[C@]13[C@]1(O[C@H]1C[C@H]1C4=C(CC[C@@]13C)C(=O)OC4)[C@@H]2O [triptolide] (10 µM) | 0.381 |
| COc1cccc(-c2cc(=O)c3ccccc3o2)c1N (10 µM) | -0.25 |
| C[N+](C)(C)CC(O)CC(=O)[O-] (stereo not given) [carnitine-(D/L)] (10 µM) | -0.213 |
| Cc1nc(-c2ccc(OCC(C)C)c(C#N)c2)sc1C(=O)O [febuxostat] (10 µM) | 0.0407 |
| C[C@@H]1C[C@H]2[C@@H]3C[C@H](F)C4=CC(=O)C=C[C@]4(C)[C@@]3(Cl)[C@@H](O)C[C@]2(C)[C@H]1C(=O)COC(=O)C(C)(C)C [clocortolone-pivalate] (10 µM) | 0.067 |
| Cc1cccc(Nc2ccncc2S(=O)(=O)NC(=O)NC(C)C)c1 [torasemide] (10 µM) | 0.215 |
| N[C@H]1C[C@@H]1c1ccc(-c2cccc(O)c2)cc1 (10 µM) | 0.246 |
| COc1ccc(S(=O)(=O)Nc2nc(-c3cccc([N+](=O)[O-])c3)cs2)cc1OC (10 µM) | -0.00369 |
| Nc1c2c(nc3c1CCC3)CCCC2 [ipidacrine] (10 µM) | 0.22 |
| O=c1c(O[C@@H]2O[C@H](CO)[C@H](O)[C@H](O)[C@H]2O)c(-c2ccc(O)c(O)c2)oc2cc(O)cc(O)c12 [hyperin] (10 µM) | -0.0819 |

| SMILES | morphology score |
| --- | --- |
| O=C1c2cc(Cl)ccc2OC2CCON12 (stereo not given) [seclazone] (10 µM) | 0.0763 |
| Cc1cccn2c(=O)c(-c3nnn[nH]3)cnc12 [pemirolast] (10 µM) | 0.106 |
| O=C(O)c1c(Sc2ccccc2)c2cc(Cl)ccc2n1Cc1ccc(Cl)cc1 (10 µM) | 0.149 |
| O=C(O)c1ccc(OCCn2ccnc2)cc1 [dazoxiben] (10 µM) | 0.196 |
| O=S1(=O)CCN(CN2CCS(=O)(=O)NC2)CN1 [taurolidine] (10 µM) | -0.0437 |
| CN1C(=O)CC(c2ccccc2)C1=O (stereo not given) [phensuximide] (10 µM) | 0.0814 |
| CCCCCCCCCCCCCCCC(=O)OC(C)C [isopropyl-palmitate] (10 µM) | 0.286 |
| CCN1CCCC(OC(=O)C(c2ccccc2)c2ccccc2)C1 (stereo not given) [piperidolate] (10 µM) | 0.17 |
| c1cncc(CN2CCC(n3ncc4c(N5CCOCC5)nc(-c5ccc6[nH]ccc6c5)nc43)CC2)c1 (0.833333 µM) | 0.491 |
| O=C(O)c1cc(-c2ccc(F)cc2F)ccc1O [diflunisal] (10 µM) | -0.15 |
| COc1cc(C(=O)NC2CCCNC2)cc(OC)c1OC (stereo not given) [troxipide] (10 µM) | -0.014 |
| O=C(CCCl)NCCc1ccccc1 [fenaclon] (10 µM) | 0.0663 |
| CC(=O)NS(=O)(=O)c1ccc(N)cc1 [sulfacetamide] (10 µM) | 0.147 |
| CCOc1ccn(-c2ccc(F)cc2)c(=O)c1C(=O)Nc1ccc(Oc2ccnc(N)c2Cl)c(F)c1 (10 µM) | 0.364 |
| Oc1ccc(O)cc1 [hydroquinone] (10 µM) | 0.00582 |
| CCN(CC)C(=O)N1CCN(C)CC1 [diethylcarbamazine] (10 µM) | 0.035 |
| C[C@H]1C[C@@H]2[C@H]([C@@H](O)C[C@@]3(C)[C@H]2CC[C@]3(O)C(=O)CO)[C@@]2(C)C=CC(=O)C=C12 [methylprednisolone] (10 µM) | -0.0624 |
| CC(C)[C@](O)(c1ccc2cc(OC(F)F)c(OC(F)F)cc2c1)c1c[nH]nn1 (10 µM) | 0.165 |
| CCCCCCCCCCCCCCOc1ccc(C(=O)O)o1 (0.833333 µM) | 0.208 |
| CN1CCN(c2cc(-c3ccccc3)nc(N)n2)CC1 (10 µM) | 0.206 |

Test system: Vero E6 infected with SARS-CoV-2
Test: SARS-CoV-2 infection rate relative to infected DMSO; higher = more infection, active = 60 or less
Conditions: 24 h

| SMILES | SARS-CoV-2 infection rate |
| --- | --- |
| C=CC(N)CCC(=O)O (stereo not given) [vigabatrin] (10 µM) | 99.5% (inactive) |
| O=C(O)CCC(=O)C(=O)O [2-oxoglutaric-acid] (10 µM) | 110% (inactive) |
| OCCN1CCN(CCCN2c3ccccc3C=Cc3ccccc32)CC1 [opipramol] (10 µM) | 102% (inactive) |
| Oc1ccc([C@H]2COc3cc(O)ccc3C2)cc1 [equol] (10 µM) | 114% (inactive) |
| CN1CCN(c2ccc(/C=C(\C#N)c3ccccc3Br)cc2)CC1 (10 µM) | 116% (inactive) |
| COc1cc(NS(C)(=O)=O)ccc1Nc1c2ccccc2nc2ccccc12 [amsacrine] (10 µM) | 108% (inactive) |
| CCC(CC)Nc1nc(C)c(-c2ccc(OC(F)(F)F)cc2OC)nc1OC (10 µM) | 86.5% (inactive) |
| CC(=O)NNC(=O)N1Cc2ccccc2Oc2ccc(Cl)cc21 (10 µM) | 97.5% (inactive) |
| CC(C)(CO)CCCCCCC(C)(C)CO [gemcadiol] (10 µM) | 98.5% (inactive) |
| C[C@]12CC[C@@H]3c4ccc(OS(=O)(=O)O)cc4CC[C@H]3[C@@H]1CCC2=O [estropipate] (10 µM) | 99% (inactive) |
| CC(C)[C@]12O[C@H]1[C@@H]1O[C@]13[C@]1(O[C@H]1C[C@H]1C4=C(CC[C@@]13C)C(=O)OC4)[C@@H]2O [triptolide] (10 µM) | 89% (inactive) |
| COc1cccc(-c2cc(=O)c3ccccc3o2)c1N (10 µM) | 118% (inactive) |
| C[N+](C)(C)CC(O)CC(=O)[O-] (stereo not given) [carnitine-(D/L)] (10 µM) | 117% (inactive) |
| Cc1nc(-c2ccc(OCC(C)C)c(C#N)c2)sc1C(=O)O [febuxostat] (10 µM) | 118% (inactive) |
| C[C@@H]1C[C@H]2[C@@H]3C[C@H](F)C4=CC(=O)C=C[C@]4(C)[C@@]3(Cl)[C@@H](O)C[C@]2(C)[C@H]1C(=O)COC(=O)C(C)(C)C [clocortolone-pivalate] (10 µM) | 98% (inactive) |
| Cc1cccc(Nc2ccncc2S(=O)(=O)NC(=O)NC(C)C)c1 [torasemide] (10 µM) | 102% (inactive) |
| N[C@H]1C[C@@H]1c1ccc(-c2cccc(O)c2)cc1 (10 µM) | 87% (inactive) |
| COc1ccc(S(=O)(=O)Nc2nc(-c3cccc([N+](=O)[O-])c3)cs2)cc1OC (10 µM) | 107% (inactive) |
| Nc1c2c(nc3c1CCC3)CCCC2 [ipidacrine] (10 µM) | 83.5% (inactive) |
| O=c1c(O[C@@H]2O[C@H](CO)[C@H](O)[C@H](O)[C@H]2O)c(-c2ccc(O)c(O)c2)oc2cc(O)cc(O)c12 [hyperin] (10 µM) | 112% (inactive) |

| SMILES | SARS-CoV-2 infection rate |
| --- | --- |
| O=C1c2cc(Cl)ccc2OC2CCON12 (stereo not given) [seclazone] (10 µM) | 102% (inactive) |
| Cc1cccn2c(=O)c(-c3nnn[nH]3)cnc12 [pemirolast] (10 µM) | 94.5% (inactive) |
| O=C(O)c1c(Sc2ccccc2)c2cc(Cl)ccc2n1Cc1ccc(Cl)cc1 (10 µM) | 102% (inactive) |
| O=C(O)c1ccc(OCCn2ccnc2)cc1 [dazoxiben] (10 µM) | 99% (inactive) |
| O=S1(=O)CCN(CN2CCS(=O)(=O)NC2)CN1 [taurolidine] (10 µM) | 109% (inactive) |
| CN1C(=O)CC(c2ccccc2)C1=O (stereo not given) [phensuximide] (10 µM) | 112% (inactive) |
| CCCCCCCCCCCCCCCC(=O)OC(C)C [isopropyl-palmitate] (10 µM) | 77% (inactive) |
| CCN1CCCC(OC(=O)C(c2ccccc2)c2ccccc2)C1 (stereo not given) [piperidolate] (10 µM) | 106% (inactive) |
| c1cncc(CN2CCC(n3ncc4c(N5CCOCC5)nc(-c5ccc6[nH]ccc6c5)nc43)CC2)c1 (0.833333 µM) | 69% (inactive) |
| O=C(O)c1cc(-c2ccc(F)cc2F)ccc1O [diflunisal] (10 µM) | 110% (inactive) |
| COc1cc(C(=O)NC2CCCNC2)cc(OC)c1OC (stereo not given) [troxipide] (10 µM) | 120% (inactive) |
| O=C(CCCl)NCCc1ccccc1 [fenaclon] (10 µM) | 102% (inactive) |
| CC(=O)NS(=O)(=O)c1ccc(N)cc1 [sulfacetamide] (10 µM) | 100% (inactive) |
| CCOc1ccn(-c2ccc(F)cc2)c(=O)c1C(=O)Nc1ccc(Oc2ccnc(N)c2Cl)c(F)c1 (10 µM) | 107% (inactive) |
| Oc1ccc(O)cc1 [hydroquinone] (10 µM) | 108% (inactive) |
| CCN(CC)C(=O)N1CCN(C)CC1 [diethylcarbamazine] (10 µM) | 104% (inactive) |
| C[C@H]1C[C@@H]2[C@H]([C@@H](O)C[C@@]3(C)[C@H]2CC[C@]3(O)C(=O)CO)[C@@]2(C)C=CC(=O)C=C12 [methylprednisolone] (10 µM) | 108% (inactive) |
| CC(C)[C@](O)(c1ccc2cc(OC(F)F)c(OC(F)F)cc2c1)c1c[nH]nn1 (10 µM) | 102% (inactive) |
| CCCCCCCCCCCCCCOc1ccc(C(=O)O)o1 (0.833333 µM) | 96.5% (inactive) |
| CN1CCN(c2cc(-c3ccccc3)nc(N)n2)CC1 (10 µM) | 94.5% (inactive) |
